Source: PubChem BioAssay (The Scripps Research Institute Molecular Screening Center)
Rows were chosen to be rich in hits. Some 1.1% of all compounds tested hit in one or more screens of this group.
NR2F2 inh – blocks human COUP-TFII nuclear receptor. HEK293T NGFI-A luciferase reporter, luminescence. inhibition, % at 8.6 µM. 370,000 compounds, 0.7% hits;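 active means inhibition above a per-plate cutoff, mean inhibition of test wells between control levels plus 3 SD, cut at about 38% in these data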;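 further: cells cotransfected with COUP-TFII expression vector driving the NGFI-A reporter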
GalR3 antagonist – antagonists of human GalR3. O60755. HEK293 GalR3-CNG cAMP membrane potential fluorescence; galR3 body fused to GalR1 C-terminus. inhibition, % at 3 µM. 360,000 compounds, 0.44% hits. AID 651719;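 active means inhibition above the screen-wide average plus 3 SD, cut at about 13% in these data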;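 further: forskolin and galanin both at EC90 stimulate the cells; cAMP rise reported by CNG channel membrane potential dye signal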
SRC3 inh – human NCOA3 inhibition | inhibition, % at 3.6 µM | HEK293 GAL4-SRC3 luciferase reporter, luminescence | 360,000 compounds, 0.17% hits;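 active means inhibition above a per-campaign cutoff, the mean of all compounds plus 3 SD, cut at about 60% in these data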;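 further: higher means less SRC3-driven luciferase light from the GAL4 reporter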
NCOA1 inh – inhibits human SRC1 coactivator | HEK293 GAL4-SRC1 luciferase reporter, luminescence | inhibition, % at 3.6 µM | 360,000 compounds, 0.12% hits | Q15788;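 active means inhibition above the campaign mean plus 3 SD, with each screening campaign given its own cutoff, cut at about 60% in these data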
NCOA2 inhibitor – inhibits human steroid receptor coactivator 2; Q15596; HEK293 GAL4-SRC2 luciferase reporter, luminescence; inhibition, % at 9 µM; 370,000 compounds, 0.17% hits; AID 651957;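 active means inhibition above the mean inhibition of all tested compounds plus 3 SD, set per campaign, cut at about 52% in these data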
Target sequence (Q15596 whole entry, looked up, the tested form may be a part): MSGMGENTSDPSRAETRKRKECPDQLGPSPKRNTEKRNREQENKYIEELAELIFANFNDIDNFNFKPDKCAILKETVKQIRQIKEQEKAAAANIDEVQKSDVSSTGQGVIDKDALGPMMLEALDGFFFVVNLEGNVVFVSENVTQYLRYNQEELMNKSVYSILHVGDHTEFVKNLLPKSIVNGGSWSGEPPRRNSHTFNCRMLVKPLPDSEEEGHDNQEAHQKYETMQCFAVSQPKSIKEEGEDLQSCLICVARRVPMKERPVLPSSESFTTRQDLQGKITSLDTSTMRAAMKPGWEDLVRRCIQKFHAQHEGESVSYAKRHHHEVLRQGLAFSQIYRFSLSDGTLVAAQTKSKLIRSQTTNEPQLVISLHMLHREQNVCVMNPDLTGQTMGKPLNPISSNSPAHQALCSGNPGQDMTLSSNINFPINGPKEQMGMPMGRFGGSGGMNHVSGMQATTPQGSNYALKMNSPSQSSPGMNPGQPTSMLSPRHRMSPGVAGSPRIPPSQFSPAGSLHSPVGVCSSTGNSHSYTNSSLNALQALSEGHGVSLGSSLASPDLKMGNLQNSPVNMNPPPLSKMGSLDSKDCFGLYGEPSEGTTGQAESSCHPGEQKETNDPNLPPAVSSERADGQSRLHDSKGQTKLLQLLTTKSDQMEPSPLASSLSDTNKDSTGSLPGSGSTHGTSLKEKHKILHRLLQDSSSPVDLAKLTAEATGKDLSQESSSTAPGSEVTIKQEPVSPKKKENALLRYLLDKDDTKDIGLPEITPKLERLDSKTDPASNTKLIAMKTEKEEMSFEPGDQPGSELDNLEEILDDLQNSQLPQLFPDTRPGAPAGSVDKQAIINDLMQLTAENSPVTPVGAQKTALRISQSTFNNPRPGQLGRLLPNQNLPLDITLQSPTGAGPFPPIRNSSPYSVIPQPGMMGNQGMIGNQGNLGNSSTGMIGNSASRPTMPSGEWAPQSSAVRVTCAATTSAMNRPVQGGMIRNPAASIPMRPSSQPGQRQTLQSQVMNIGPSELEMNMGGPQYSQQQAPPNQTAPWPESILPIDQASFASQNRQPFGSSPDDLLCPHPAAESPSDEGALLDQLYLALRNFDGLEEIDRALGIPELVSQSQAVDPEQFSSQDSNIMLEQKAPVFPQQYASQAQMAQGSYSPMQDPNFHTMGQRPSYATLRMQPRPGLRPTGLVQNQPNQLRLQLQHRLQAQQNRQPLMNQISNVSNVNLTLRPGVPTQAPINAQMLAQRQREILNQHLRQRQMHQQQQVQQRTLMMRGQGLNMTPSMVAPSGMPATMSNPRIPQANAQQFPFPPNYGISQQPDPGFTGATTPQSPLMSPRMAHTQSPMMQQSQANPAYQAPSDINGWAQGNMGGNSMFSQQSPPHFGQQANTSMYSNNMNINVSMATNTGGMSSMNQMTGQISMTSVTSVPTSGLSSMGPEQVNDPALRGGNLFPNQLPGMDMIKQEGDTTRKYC
LRH-1 inv ag – inverse agonists of human LRH-1 (NR5A2); O00482; HEK293T StAR-luciferase reporter, LRH-1 transfected, 24 h; inhibition, % at 3.6 µM; AID 602396; 360,000 compounds, 0.13% hits;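 active means inhibition above the mean inhibition of all tested compounds plus 3 SD, cut at about 73% in these data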
Each line names hits and unclear results; the compound was inactive in the other large screens.

O=C1C(Nc2ccccc2)=C(N2CCCCC2)C(=O)c2ccccc21	SRC3 inh 68, LRH-1 inv ag 93
S=c1nc(Cc2ccc(Cl)cc2)[nH]c2ccccc12	GalR3 antagonist 13.3
COc1ccc(Cc2nnc(N/N=C/c3ccc(O)cc3)[nH]c2=O)cc1OC	SRC3 inh 69, NCOA2 inhibitor 53
O=C(C[n+]1ccc(C(=O)NCc2ccccc2)cc1)c1ccc(F)cc1	none (no result: SRC3 inh, NCOA1 inh)
O=S(=O)(Nc1ccc(-c2csc(-c3ccccc3)n2)cc1)c1ccc(F)cc1	none
O=C1C(=C(I)I)c2ccccc2-c2ccccc21	NCOA2 inhibitor 86.3
CC(=O)NC(c1ccc(Cl)cc1Cl)c1ccc2cccnc2c1O (stereo unspecified)	LRH-1 inv ag 88.1
CC(c1ccc(NC(=O)OC(C)(C)C)cc1)c1cn(C)c2ccccc12 (stereo unspecified)	none (no result: GalR3 antagonist, SRC3 inh, NCOA1 inh, LRH-1 inv ag)
CC1CCN(Cc2c(C(=O)N/N=C/c3cc(Br)ccc3O)nnn2-c2nonc2N)CC1	SRC3 inh 68
CCOC(=O)CCSc1nc(C(C)(C)C)cc(C(F)(F)F)c1C#N	NCOA2 inhibitor 70
CCN(CC)Cc1c(O)ccc2c([N+](=O)[O-])c(C)n(-c3ccc(OC)cc3)c12	NCOA1 inh 60.9
O=C(Nc1nc(-c2ccccc2)cs1)c1ccc(N2CCOCC2)c([N+](=O)[O-])c1	SRC3 inh 76.1, NCOA1 inh 63.8 (no result: NR2F2 inh, GalR3 antagonist, NCOA2 inhibitor)
COc1ccc(-n2c(Cc3cccs3)nnc2SCC(=O)Nc2cccc3ccccc23)cc1	none (no result: GalR3 antagonist, SRC3 inh, NCOA1 inh, LRH-1 inv ag)
CCOC(=O)c1cnc(-n2nc(C)cc2C)nc1Nc1ccc(OC)cc1	none
COc1ccccc1NC(=O)c1ccc(NC(=O)c2ccco2)cc1	none
CC(NC(=O)CCc1nnc(-c2ccc(-c3ccccc3)cc2)o1)c1nc2ccccc2[nH]1 (stereo unspecified)	NCOA2 inhibitor 67.0
CC[C@@]1(O)C(=O)OCc2c1cc1n(c2=O)Cc2cc3c(N)cccc3nc2-1	SRC3 inh 73.5, LRH-1 inv ag 91.3
COc1ccccc1CCn1cnc(-c2ccc(Br)cc2)c1CC(C)C	none (no result: SRC3 inh, NCOA1 inh, LRH-1 inv ag)
COC(=O)[C@]12C[C@H](CC(=O)NCCc3ccccc3OC)C(=O)N(CCC3=CCCCC3)C1=C[C@H](C(C)C)O[C@@H]2C1CC1	none (no result: GalR3 antagonist, SRC3 inh, NCOA1 inh, LRH-1 inv ag)
Cc1cc(-c2nnc3n2N=C(c2ccc(-c4ccccc4)cc2)CS3)n[nH]1	none
CC(=O)NC(c1ccc2ccccc2c1)c1ccc2cccnc2c1O (stereo unspecified)	LRH-1 inv ag 89.9
CCC(=O)c1ccc(OCc2ccccc2)c(OC)c1	none
Cc1cc(C)c2sc(NNC(=O)c3ccc(S(=O)(=O)N4CCc5ccccc5C4)cc3)nc2c1	SRC3 inh 81, NCOA1 inh 70 (no result: GalR3 antagonist)
O=C(Nc1ccccc1SC(=O)c1ccccc1)c1ccccc1	none
O=C(O)c1cccc2c1C(=O)c1ccccc1-2	none
CCN(C(=O)CSc1nnc(-c2cccnc2)n1Cc1ccco1)c1ccccc1C	none (no result: GalR3 antagonist, SRC3 inh, NCOA1 inh, LRH-1 inv ag)
C=CC(=O)Nc1cccc(Nc2nc(N[C@H]3CC[C@H](N(C)C)CC3)nc3c2ncn3C(C)C)c1	SRC3 inh 87.0, NCOA1 inh 87.6, LRH-1 inv ag 98.4 (no result: NR2F2 inh, GalR3 antagonist, NCOA2 inhibitor)
O=C1CC(=O)OC(c2ccc([N+](=O)[O-])cc2)O1	SRC3 inh 78 (no result: NR2F2 inh, GalR3 antagonist, NCOA2 inhibitor)
COC(=O)c1cc2sccc2n1Cc1nc(-c2ccc(OC)cc2)oc1C	NR2F2 inh 39.0
CN(C)C(=O)NCCCC#Cc1ccccc1	none (no result: GalR3 antagonist, SRC3 inh, NCOA1 inh, LRH-1 inv ag)
CCC1C(=O)C(C)(C)C(=O)OC1c1ccc([N+](=O)[O-])cc1 (stereo unspecified)	none
COc1ccc(C(=O)C[n+]2ccc3c(c2)nc(Cc2ccccc2)n3C)cc1	none (no result: GalR3 antagonist, SRC3 inh, NCOA1 inh, LRH-1 inv ag)
Cc1cc(/C=c2/sc3nc4ccccc4n3c2=O)c(C)n1-c1ccccn1	NR2F2 inh 101, SRC3 inh 90, NCOA1 inh 88, NCOA2 inhibitor 79, LRH-1 inv ag 79
CN(C)c1ccc(/C=C/c2ccc3c4ccccc4ccc3[n+]2-c2ccccc2)cc1	NR2F2 inh 85, GalR3 antagonist 18, SRC3 inh 77, NCOA1 inh 71, LRH-1 inv ag 91
CCOC(=O)C1=NOC(C(=O)NC2CCCC2)(C(=O)C2CC2)C1 (stereo unspecified)	none (no result: GalR3 antagonist, SRC3 inh, NCOA1 inh, LRH-1 inv ag)
C(=NNc1ccc2ccccc2n1)c1ccccn1	SRC3 inh 68, NCOA1 inh 72, LRH-1 inv ag 80
